High-throughput results from PubChem BioAssay.
Rows were chosen to be rich in hits. Some 5.4% of all compounds tested hit in one or more screens of this group.
GAA850 FXN act = activators of GAA850 frataxin (FXN) promoter | HEK293 lucGAA850 FXN promoter luciferase reporter, 24 h; percent of 10 µM SAHA response | activation, % at 6 µM | 0.56% of 360,000 active;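 active = activation above the average of all compounds screened plus 3 SD, cutoff fixed separately per campaign, cut at about 7.5% in these data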
AHR activator = human AHR activation. activation, % at 5 µM. AHR-responsive luciferase reporter cells, luminescence. 2.5% of 320,000 active. P35869; in the data active = activation above about 47%
HSF1 activator = increases HSF-1 driven luciferase reporter signal. AID 504408. activation, % at 9 µM. 1.7% of 300,000 active. NIH3T3-HGL HSF-1 luciferase reporter, MG132, 8 h; 100% = twice DMSO control signal;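 active = mean replicate activation of at least 50% with a set share of replicates each reaching 50%; inconclusive = only one of those two conditions met; inactive = mean below 50% and too few replicates reaching it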
DAX1 inh = NR0B1 (DAX1) inhibition; HEK293 Gal4-DAX1 luciferase reporter, luminescence; inhibition, % at 6.75 µM; 0.99% of 340,000 active; AID 504766;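 active = inhibition above the mean over all tested compounds plus 3 SD, cut at about 4.2% in these data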;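 also: inhibition shows as a rise in luminescence from relieved DAX1 repression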
Target sequence (P51843 207-470 limits assumed): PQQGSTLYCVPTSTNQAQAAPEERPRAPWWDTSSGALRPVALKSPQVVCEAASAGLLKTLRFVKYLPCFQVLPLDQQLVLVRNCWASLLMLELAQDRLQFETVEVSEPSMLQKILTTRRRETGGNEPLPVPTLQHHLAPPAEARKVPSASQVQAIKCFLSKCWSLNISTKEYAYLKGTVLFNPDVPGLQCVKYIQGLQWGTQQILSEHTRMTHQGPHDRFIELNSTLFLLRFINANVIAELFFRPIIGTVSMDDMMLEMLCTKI
HSF1 inhib = HSF1 inhibition | activity change, negative = inhibition, % at 7.5 µM (by protocol) | NIH3T3-HGL HSE-luciferase, MG132-induced, luminescence 8 h; active compounds read low | 0.77% of 300,000 active;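 active = more than half of replicate wells show activity change below -50%, luminescence cut by over half; inconclusive = some wells, but at most half, below -50%; inactive = no replicate well below -50%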;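 also: luciferase reports HSF-1 transcriptional activity via heat shock element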
Of the large screens only hits and unclear results are named; the others gave an inactive call.

CCN(c1ccccc1)S(=O)(=O)c1ccc(Oc2ccc(-n3ccnc3)cc2)nc1	AHR activator 59
COc1ccccc1NC(=S)N1CC(C)OC(C)C1 (centres undefined)	DAX1 inh 4.6
O=c1[nH]c(CSc2ccccn2)nc2c1oc1ccccc12	HSF1 activator 108
Clc1ccc(C=Cc2ccccn2)cc1	none (no result: AHR activator, HSF1 activator, HSF1 inhib)
COc1cc2c(cc1NC(=O)CSc1cccc[n+]1[O-])oc1ccccc12	AHR activator 80
COc1cc(C(=O)NCC(c2ccccc2)N(C)C)ccc1OCC(=O)N1CCOCC1 (centres undefined)	none
COc1ccc2cc(C(=O)NCc3ccco3)c(=Nc3ccc(C(=O)O)cc3)oc2c1	HSF1 inhib -63
COc1ccc(C)c2sc(NC(=O)CCS(=O)(=O)c3ccccc3)nc12	AHR activator 52
Oc1[nH]c2ccc(Br)cc2c1N=NC(=S)N1CCOCC1	HSF1 activator 240
S=c1cnc2ccccc2[nH]1	none
CCCn1c(C(C)Nc2nc(-c3ccc(C)cc3)cs2)nc2cc(Cl)c(Cl)cc21 (centres undefined)	none
CC(NNC(=S)N1CCN(c2ccccn2)CC1)c1nccc2ccccc12 (centres undefined)	none (no result: AHR activator, HSF1 activator, HSF1 inhib)
O=C(Nc1nc2c(F)cc(F)cc2s1)C1CC1	AHR activator 55
O=[N+]([O-])c1cccc(-c2nnc(-c3ccccc3)o2)c1	HSF1 inhib -78
COc1cc2nc3occc3c(OC)c2cc1OC	none
COc1ccc(NC(=O)c2oc3ccccc3c2NC(=O)COc2ccccc2OC)c(OC)c1	none
O=C(O)C1CCCCC1C(=O)Nc1cccc(C(=O)N2CCCCC2)c1 (centres undefined)	HSF1 inhib -56
C/C(=N/Nc1ccc(C(=O)O)cc1)c1ccc2c(c1)Nc1ccccc1S2	none (no result: AHR activator, HSF1 activator, HSF1 inhib)
CCc1ccc(NC(=O)C2CC(=O)N(C(C)C)C2)cc1 (centres undefined)	AHR activator 78
CCOC(=O)Cn1c(COc2ccccc2OC)[n+](C)c2ccccc21	HSF1 inhib -84 (no result: DAX1 inh)
Cc1ccccc1OCC(=O)NCCCNC(=O)c1cccnc1	HSF1 activator 56
COc1ccccc1OCCSc1nc2ccccc2n1CC(O)CO (centres undefined)	DAX1 inh 4.7
CCSc1nc(-c2ccc(OC)cc2)cc(-c2ccccc2)c1C#N	none
CCn1c(=O)c2sccc2n(Cc2ccccc2)c1=O	none
O=C(NNS(=O)(=O)c1ccc(Cl)cc1)c1sccc1-n1cccc1	none
O=C(c1ccc(NS(=O)(=O)c2ccc(Cl)c(Cl)c2)cc1)N1CCOCC1	none (no result: AHR activator, HSF1 activator, HSF1 inhib)
COc1cccc(-c2cc(N3C(=O)Nc4ccccc4N3O)n[nH]2)c1	DAX1 inh 4.8
COc1ccc(C2c3[nH]c4ccccc4c3C[C@H]3C(=O)N(c4ccccc4C(=O)N4CCC[C@H]4C(=O)O)C(=O)N23)cc1 (some centres undefined)	DAX1 inh 5.2
CNC(=O)NC(=O)C(c1ccccc1)N(C)CC1COc2ccccc2O1 (centres undefined)	none
CN(C)/N=C/c1cc([N+](=O)[O-])ccc1O	none
COc1cccc(/C=N/Nc2snc(SC)c2C#N)c1	AHR activator 48.7 (no result: HSF1 activator, HSF1 inhib)
COc1ccc(C2CC(c3cccs3)=NN2c2nc(-c3ccccc3)cs2)cc1OC (centres undefined)	HSF1 activator 93
COc1cc2c(cc1NC(=S)Nc1cccc3ccccc13)oc1ccccc12	AHR activator 71.6
C=C(C)CSc1nc2c(cc1C#N)CCC2	none
C=CSc1sc(Cl)c(N2CCOCC2)c1[N+](=O)[O-]	none
O=C(Nc1ccccc1N1CCCC1)c1ccc(Cl)cc1Cl	none
COC(=O)c1ccc(/C=N/Nc2nc(-c3ccccc3)cs2)cc1	AHR activator 50
N=C1SCC(=O)N1c1ncc(Cc2cccc(Cl)c2)s1	none (no result: AHR activator)
O=C(CNCc1ccccn1)Nc1ccc([N+](=O)[O-])cc1C(=O)Nc1ccccc1F	AHR activator 75
C=CCNc1cc(C)oc(=O)c1C(=O)CCC	HSF1 inhib -68
Cc1sc2nc(-c3ccccc3)[nH]c(=O)c2c1-c1ccccc1	AHR activator 48 (no result: GAA850 FXN act, DAX1 inh)
Cc1oc2c(cc(NS(=O)(=O)c3ccc(C(C)C)cc3)c3ccccc32)c1C(=O)O	none
Cc1ccsc1C(=O)Nc1ccc(C(=O)O)cc1	none (no result: HSF1 activator, HSF1 inhib)
CC[n+]1c(/C=C/c2ccc(N(C)C)cc2)ccc2ccccc21	none
O=C(N/N=C/c1ccccn1)c1cc(-c2ccc(Br)cc2)nc2ccccc12	HSF1 activator 169
CC(Cc1cccnc1)NC(=O)c1cc(COc2c(F)cccc2F)on1 (centres undefined)	AHR activator 48
COc1c2ccc(OCC/C(C)=C/C(=O)C=C(C)C)cc2nc2occc12	AHR activator 76 (no result: HSF1 activator, HSF1 inhib)
Cc1cc(Cl)cc(C)c1OCCCCn1ccnc1	none
CCOc1ccc(N(CC(=O)NC(C)(C)C)S(=O)(=O)c2c(C)noc2C)cc1	DAX1 inh 6.8
Clc1ccc(/C=N/Nc2nnc(Cl)c3ccccc23)cc1	HSF1 activator 120.8
CCOC(=O)C1(C)CCN1C(=O)c1ccc(N(C)C)cc1 (centres undefined)	none (no result: AHR activator, HSF1 activator, DAX1 inh, HSF1 inhib)
COC(=O)c1c(NC(=O)c2ccc([N+](=O)[O-])o2)sc2c1CCN(C(C)C)C2	HSF1 activator 169
O=C(Cn1cnc2cc(Cl)ccc2c1=O)Nc1ccc2c(c1)OCO2	none
CCCCOc1ccc([N+](=O)[O-])cc1C(=O)O	none
O=C(CSc1nnnn1-c1cccc(F)c1)NC1CCCCC1	none (no result: HSF1 activator, HSF1 inhib)
Cc1c(C(=O)NC(C(C)C)C(C)C)cccc1[N+](=O)[O-]	none
O=C(NCc1cccnc1)c1cc(C2CCCN(S(=O)(=O)c3ccccc3)C2)on1 (centres undefined)	none (no result: AHR activator, HSF1 activator, DAX1 inh, HSF1 inhib)
CCC1Oc2ccccc2N(CC(=O)NC2CCCC2)C1=O (centres undefined)	none
CCCCCc1nnc(N)s1	none
Cc1cc(C)n(CCC(=O)N/N=C/c2c(O)ccc3ccccc23)n1	AHR activator 62
COc1ccc(CN(C(=O)c2cc3ccccc3oc2=O)C2CCS(=O)(=O)C2)cc1OC (centres undefined)	HSF1 activator 56
COc1cc(/C=N/NS(=O)(=O)c2ccc3ccccc3c2)ccc1OCc1ccc(C(=O)O)cc1	HSF1 inhib -74
COC(=O)c1c(C)[nH]c(O)c1C=Nc1ccc(C(C)C)cc1	AHR activator 90
O=C(Nc1ccc(O)cc1)c1ccc(NC(=O)c2cccs2)cc1	HSF1 activator 65
O=C(Nc1ccc(Cl)cc1)N1CCN(c2ccc3nnc(-c4ccc(F)cc4)n3n2)CC1	none
Cc1occc1C(=O)N/N=C/c1ccc(OCc2ccccc2)cc1	HSF1 activator 53
CC(NS(=O)(=O)c1ccccc1)C(=O)Nc1ccc2c(c1)OCCO2 (centres undefined)	none
